Inconclusive results are not listed. The source made the active and inactive calls. The calls were made as follows, unless noted: active = hit-call score of the fitted dose curve at least 0.9, where 1 is the maximum; inactive = score below 0.9.
Key:
[1] = molecular target: Glucocorticoid receptor (Homo sapiens) (UniProt P04150); experiment: ATG_GR_TRANS: Attagene TRANS-FACTORIAL HepG2 Assay for human Glucocorticoid Receptor (GR) (AID 2282978; active = hit-call score of the fitted dose curve at least 0.9, where 1 is the maximum;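 also: activators score as hits since higher reporter transcript over DMSO is fitted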); settings: HepG2 Attagene TRANS GR reporter, mRNA transcription
Procedure, shortened: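 Exogenous NR-GAL4 fusion activity was assessed through induced GAL4-UAS reporter transcripts in transfected human HepG2 cells, quantified after 24 h by RT-PCR and fluorescent capillary electrophoresis with DMSO as baseline.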

[2] = molecular target: Hepatocyte nuclear factor 4-alpha (Homo sapiens) (UniProt P41235); experiment: ATG_HNF4a_TRANS: Attagene TRANS-FACTORIAL HepG2 Assay for human Hepatocyte Nuclear Factor 4 alpha (HNF4a) (AID 2282982; active = hit-call score of the fitted dose curve at least 0.9, where 1 is the maximum); settings: HepG2 HNF4a transactivation reporter, mRNA readout
Procedure, shortened: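 HepG2 cells transiently transfected with multiplexed GAL4-UAS reporter units responsive to chimeric NR-GAL4 proteins; compound exposure 24 h. Reporter mRNA quantified by RT-PCR, 6-FAM labelling, HpaI digestion and capillary electrophoresis; gain of signal versus DMSO baseline.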

[3] = molecular target: Nuclear respiratory factor 1 (Homo sapiens) (UniProt Q16656); experiment: ATG_NRF1_CIS: Attagene CIS-FACTORIAL HepG2 Assay for human Nuclear Respiratory Factor 1 (NRF1) Orphan Gene (AID 2282987); settings: HepG2 NRF1 cis-element reporter, Attagene multiplex; actives raise or lower the signal
Procedure, shortened: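 Using DMSO as baseline, gain- or loss-of-signal was fitted for reporter mRNA levels in HepG2 cells transiently transfected with cis-regulated reporter units. Samples were taken 24 h after dosing and read by RT-PCR with capillary electrophoresis.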

[4] = ATG_NFI_CIS: Attagene CIS-FACTORIAL HepG2 Assay for human Nuclear Factor I (NFI) (AID 2282989); settings: HepG2 cis-regulatory reporter, NFI response element transcription; actives raise or lower the signal
Procedure, shortened: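 HepG2, transient MRTU, 24 h exposure; RNA→cDNA→PCR→FAM label→HpaI→CE fluorescence. Bidirectional fit, DMSO = baseline.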

[5] = molecular target: Myc proto-oncogene protein (Homo sapiens) (UniProt P01106); experiment: ATG_Myc_CIS: Attagene CIS-FACTORIAL HepG2 Assay for human Myelocytomatosis (Myc) Proto-Oncogene Transcription Factor (AID 2282990); settings: HepG2, Attagene cis-reporter transcription factor activity; actives raise or lower the signal
Procedure, shortened: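 DMSO-normalised, bidirectionally fitted reporter mRNA signal. HepG2 cells transfected with cis reporter constructs, treated 24 h; transcripts detected by RT-PCR, 6-FAM primer extension and CE.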

[6] = ATG_NRF2_ARE_CIS: Attagene CIS-FACTORIAL HepG2 Assay for human Nuclear Factor Erythroid 2 Related Factor 2 (NFR2) response to Antioxidant Response Elements (ARE) (AID 2282992); settings: HepG2 Attagene ARE/NRF2 reporter, transcription factor activity; actives raise or lower the signal;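 as to AC50: reporter mRNA level measured by RT-PCR and capillary electrophoresis fluorescence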
Procedure, shortened: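 Multiplexed reporter mRNA profiling in HepG2 after a 24 h chemical exposure. Curves fitted in both directions relative to DMSO negative control.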

[7] = ATG_Oct_MLP_CIS: Attagene CIS-FACTORIAL HepG2 Assay for human Octamer-Binding Transcription Factor (Oct) (AID 2282993); settings: HepG2 Attagene cis-factorial Oct reporter, mRNA; actives raise or lower the signal
Procedure, shortened: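 Multiplexed cis-reporter assay in human liver HepG2 cells, 24 h incubation. Reporter RNA amplified and labelled, then resolved by capillary electrophoresis; DMSO serves as negative control and baseline.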

[8] = ATG_M_06_TRANS: Attagene TRANS-FACTORIAL HepG2 Assay for M06 Transcription Factor (Internal Marker) (AID 2282983; active = hit-call score of the fitted dose curve at least 0.9, where 1 is the maximum;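 also: reporter transcript level by RT-PCR then capillary electrophoresis fluorescence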); settings: HepG2 Attagene TRANS M06 internal marker reporter
Procedure, shortened: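 HepG2 cells transiently transfected with GAL4-UAS multiple reporter units, dosed 24 h. Reporter RNA reverse-transcribed, PCR-amplified, 6-FAM-labeled, HpaI-digested and quantified by capillary electrophoresis; this internal-marker signal fitted upward relative to DMSO.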

[9] = molecular target: Transcriptional activator Myb (Homo sapiens) (UniProt P10242); experiment: ATG_Myb_CIS: Attagene CIS-FACTORIAL HepG2 Assay for human Myeloblastosis (Myb) Proto-Oncogene Transcription Factor (AID 2282986); settings: HepG2 Attagene CIS-FACTORIAL Myb reporter transcription; actives raise or lower the signal
Procedure, shortened: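 In this HepG2 transient-transfection format, cis-regulated reporter mRNA is quantified 24 h post-dosing by RT-PCR with capillary electrophoresis, fitted bidirectionally to DMSO baseline.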

[10] = ATG_NF_kB_CIS: Attagene CIS-FACTORIAL HepG2 Assay for human Nuclear Factor Kappa B (NF-kB) (AID 2282991); settings: HepG2 Attagene cis-factorial NF-kB reporter mRNA; actives raise or lower the signal
Procedure, shortened: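 Endpoint from a 52-component multiplexed HepG2 reporter panel: cis-regulated transcription units transiently transfected, 24 h dosing, reporter mRNA quantified by RT-PCR and capillary electrophoresis, scored as increase or decrease against DMSO.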

[11] = molecular target: Cellular tumor antigen p53 (Homo sapiens) (UniProt P04637); experiment: ATG_p53_CIS: Attagene CIS-FACTORIAL HepG2 Assay for human p53 Transcription Factor (AID 2282994); settings: HepG2 p53 cis-element reporter, Attagene mRNA; actives raise or lower the signal
Procedure, shortened: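 Multiplexed reporter mRNA assay in human HepG2 liver cells; cis-regulated units report endogenous factor activity. Values come from bidirectional curve fitting against DMSO negative control after 24 h treatment.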

[12] = molecular target: Nuclear receptor subfamily 4 group A member 2 (Homo sapiens) (UniProt P43354); experiment: ATG_NURR1_TRANS: Attagene TRANS-FACTORIAL HepG2 Assay for human Nuclear Receptor Related Protein 1 (NURR1) (AID 2282985; active = hit-call score of the fitted dose curve at least 0.9, where 1 is the maximum); settings: HepG2 Attagene TRANS reporter, mRNA readout
Procedure, shortened: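 HepG2 cells transiently transfected with GAL4-UAS reporter units and chimeric NR-Gal4 constructs; chemical exposure 24 h. Reporter mRNA quantified by RT-PCR, fluorescent labelling and capillary electrophoresis; gain of signal fitted relative to DMSO baseline.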

[13] = BSK_3C_TissueFactor: BioMAP Diversity Plus: 3C Assay for Tissue Factor Biomarker Activity (AID 2282997); settings: BioMAP 3C HUVEC, tissue factor biomarker readout; actives raise or lower the signal
Procedure, shortened: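 HUVEC were treated 24 h, then surface tissue factor measured by ELISA and fitted bidirectionally against DMSO. Parallel SRB total-protein staining assessed overt cytotoxicity at the same time point.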

[14] = BSK_3C_uPAR: BioMAP Diversity Plus: 3C Assay for Urokinase-type plasminogen activator receptor (uPAR) Biomarker Activity (AID 2282998); settings: BioMAP 3C HUVEC, uPAR biomarker ELISA; actives raise or lower the signal
Procedure, shortened: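 Dose primary human umbilical vein endothelial cells, incubate 24 h, measure cell-surface uPAR by ELISA, then fit the signal in both directions against the DMSO negative control.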

[15] = BSK_3C_VCAM1: BioMAP Diversity Plus: 3C Assay for Vascular cell adhesion molecule 1 (VCAM1) Biomarker Activity (AID 2282999); settings: BioMAP 3C HUVEC, VCAM1 ELISA, cytokine-stimulated; actives raise or lower the signal
Procedure, shortened: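 Human umbilical vein endothelial cells were dosed with compound for 24 h, after which cell-surface VCAM-1 was quantified by ELISA. Bidirectional curve fitting used DMSO as negative control and activity baseline.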

[16] = BSK_4H_Eotaxin3: BioMAP Diversity Plus: 4H Assay for Eotaxin 3 Biomarker Activity (AID 2283000); settings: primary human endothelial cells (HUVEC); actives raise or lower the signal;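 also: CCL26 protein level quantified by ELISA in parallel with SRB cytotoxicity check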
Procedure, shortened: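 Eotaxin-3 (CCL26) levels were measured by ELISA in HUVEC primary cultures 24 h post-dosing. Gain or loss of signal was fitted in both directions, with DMSO serving as baseline and negative control.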

[17] = ATG_M_32_TRANS: Attagene TRANS-FACTORIAL HepG2 Assay for M32 Transcription Factor (Internal Marker) (AID 2282984; active = hit-call score of the fitted dose curve at least 0.9, where 1 is the maximum;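 also: transcript level of a background control reporter unit measured by RT-PCR and capillary electrophoresis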); settings: HepG2 Attagene TRANS M32 internal marker reporter
Procedure, shortened: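 HepG2 cells transiently transfected with multiple GAL4-UAS reporter transcription units, dosed for 24 hours; reporter mRNA quantified by RT-PCR, 6-FAM primer extension, HpaI digestion and capillary electrophoresis. Gain-of-signal fitted versus DMSO baseline; internal background-control marker.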

[18] = molecular target: Oxysterols receptor LXR-beta (Homo sapiens) (UniProt P55055); experiment: ATG_LXRb_TRANS: Attagene TRANS-FACTORIAL HepG2 Assay for human Liver X Receptor beta (LXRb) (AID 2282981; active = hit-call score of the fitted dose curve at least 0.9, where 1 is the maximum); settings: HepG2 Attagene TRANS GAL4-LXRb reporter, mRNA
Procedure, shortened: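 HepG2 cells transiently transfected with multiple reporter transcription units carrying chimeric NR-Gal4 proteins acting on GAL4-UAS reporters; compound exposure 24 h. Reporter mRNA quantified by RT-PCR, 6-FAM labelling, HpaI digestion and capillary electrophoresis; gain of signal versus DMSO.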

[19] = molecular target: Bile acid receptor (Homo sapiens) (UniProt Q96RI1); experiment: ATG_FXR_TRANS: Attagene TRANS-FACTORIAL HepG2 Assay for Farnesoid X Receptor (FXR) (AID 2282979; active = hit-call score of the fitted dose curve at least 0.9, where 1 is the maximum;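 also: hits raise reporter mRNA above DMSO so AC50 marks FXR activation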); settings: HepG2 Attagene TRANS FXR-GAL4 reporter transcription
Procedure, shortened: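 HepG2 cells were transiently transfected with GAL4-UAS reporters driven by chimeric NR-Gal4 proteins and dosed for 24 h. Reporter mRNA was quantified by RT-PCR, fluorescent labelling, HpaI digestion and capillary electrophoresis, with gain of signal scored versus DMSO.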

[20] = molecular target: Oxysterols receptor LXR-alpha (Homo sapiens) (UniProt Q13133); experiment: ATG_LXRa_TRANS: Attagene TRANS-FACTORIAL HepG2 Assay for human Liver X Receptor alpha (LXRa) (AID 2282980; active = hit-call score of the fitted dose curve at least 0.9, where 1 is the maximum); settings: HepG2 Attagene TRANS reporter, LXRa transactivation
Procedure, shortened: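 HepG2 cells transiently transfected with GAL4-UAS reporter units for chimeric NR-Gal4 proteins, exposed to chemicals for 24 h. Reporter mRNA quantified by RT-PCR and capillary electrophoresis; gain of signal fitted relative to DMSO.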

Measured: AC50

Chain of Glucocorticoid receptor (Homo sapiens) (P04150 whole entry, looked up, the tested form may be a part): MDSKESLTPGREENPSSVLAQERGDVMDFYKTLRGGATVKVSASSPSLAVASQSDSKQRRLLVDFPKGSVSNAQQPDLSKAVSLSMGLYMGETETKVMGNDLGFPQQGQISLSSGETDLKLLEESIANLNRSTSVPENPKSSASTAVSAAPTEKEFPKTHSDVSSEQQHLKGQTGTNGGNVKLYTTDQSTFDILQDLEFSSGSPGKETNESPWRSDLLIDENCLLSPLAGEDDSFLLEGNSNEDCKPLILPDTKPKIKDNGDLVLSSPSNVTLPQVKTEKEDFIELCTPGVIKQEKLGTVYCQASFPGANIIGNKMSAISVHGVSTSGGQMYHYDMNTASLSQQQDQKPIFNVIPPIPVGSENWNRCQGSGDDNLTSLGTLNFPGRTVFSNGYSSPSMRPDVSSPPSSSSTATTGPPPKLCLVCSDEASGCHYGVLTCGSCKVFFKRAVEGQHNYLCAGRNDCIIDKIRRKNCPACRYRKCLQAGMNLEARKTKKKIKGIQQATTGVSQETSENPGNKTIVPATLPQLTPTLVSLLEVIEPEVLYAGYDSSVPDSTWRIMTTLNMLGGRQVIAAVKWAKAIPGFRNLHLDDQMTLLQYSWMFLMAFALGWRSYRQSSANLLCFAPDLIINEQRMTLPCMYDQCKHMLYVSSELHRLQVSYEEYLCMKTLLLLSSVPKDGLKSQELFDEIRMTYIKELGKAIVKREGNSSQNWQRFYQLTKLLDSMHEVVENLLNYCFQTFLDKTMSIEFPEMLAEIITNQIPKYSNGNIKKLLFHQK
Chain of Cellular tumor antigen p53 (Homo sapiens) (P04637 whole entry, looked up): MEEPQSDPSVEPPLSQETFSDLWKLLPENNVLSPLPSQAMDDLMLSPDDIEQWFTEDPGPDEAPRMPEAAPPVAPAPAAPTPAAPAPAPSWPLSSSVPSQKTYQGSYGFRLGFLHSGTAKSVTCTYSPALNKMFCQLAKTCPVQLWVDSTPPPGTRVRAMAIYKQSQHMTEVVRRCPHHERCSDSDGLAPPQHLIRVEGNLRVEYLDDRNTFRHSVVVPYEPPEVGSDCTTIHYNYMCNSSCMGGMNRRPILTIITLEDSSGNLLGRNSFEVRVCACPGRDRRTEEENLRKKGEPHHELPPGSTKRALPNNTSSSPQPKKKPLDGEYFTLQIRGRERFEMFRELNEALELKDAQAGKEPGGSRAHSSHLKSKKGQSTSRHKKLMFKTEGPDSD
Chain of Myc proto-oncogene protein (Homo sapiens) (P01106 whole entry, looked up): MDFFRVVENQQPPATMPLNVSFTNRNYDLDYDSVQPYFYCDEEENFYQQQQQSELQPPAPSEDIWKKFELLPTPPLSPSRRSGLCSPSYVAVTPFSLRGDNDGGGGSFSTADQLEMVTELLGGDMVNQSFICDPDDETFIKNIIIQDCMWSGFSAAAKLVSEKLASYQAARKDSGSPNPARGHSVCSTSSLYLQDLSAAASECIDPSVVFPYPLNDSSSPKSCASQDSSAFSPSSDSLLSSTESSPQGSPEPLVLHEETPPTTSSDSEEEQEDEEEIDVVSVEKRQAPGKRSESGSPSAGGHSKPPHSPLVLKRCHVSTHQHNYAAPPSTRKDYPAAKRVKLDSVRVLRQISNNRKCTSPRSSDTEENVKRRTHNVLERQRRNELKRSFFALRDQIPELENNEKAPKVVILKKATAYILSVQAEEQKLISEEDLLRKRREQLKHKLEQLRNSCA
Chain of Transcriptional activator Myb (Homo sapiens) (P10242 whole entry, looked up): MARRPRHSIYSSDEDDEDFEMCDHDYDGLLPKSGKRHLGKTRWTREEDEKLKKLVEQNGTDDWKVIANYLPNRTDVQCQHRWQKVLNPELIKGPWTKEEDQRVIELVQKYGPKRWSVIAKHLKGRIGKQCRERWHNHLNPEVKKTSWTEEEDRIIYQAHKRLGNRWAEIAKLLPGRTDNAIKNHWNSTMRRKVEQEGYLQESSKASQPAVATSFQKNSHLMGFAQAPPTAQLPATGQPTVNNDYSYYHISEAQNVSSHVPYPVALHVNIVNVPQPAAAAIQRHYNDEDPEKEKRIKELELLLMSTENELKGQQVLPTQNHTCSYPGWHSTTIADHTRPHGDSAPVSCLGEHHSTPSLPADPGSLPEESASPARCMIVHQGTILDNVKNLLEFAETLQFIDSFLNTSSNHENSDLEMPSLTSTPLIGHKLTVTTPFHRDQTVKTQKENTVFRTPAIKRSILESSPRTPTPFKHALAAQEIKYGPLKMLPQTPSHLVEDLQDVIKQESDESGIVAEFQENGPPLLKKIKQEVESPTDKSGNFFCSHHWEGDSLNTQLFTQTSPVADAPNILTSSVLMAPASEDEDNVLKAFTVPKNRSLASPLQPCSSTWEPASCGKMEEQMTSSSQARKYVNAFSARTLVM
Chain of Hepatocyte nuclear factor 4-alpha (Homo sapiens) (P41235 whole entry, looked up, the tested form may be a part): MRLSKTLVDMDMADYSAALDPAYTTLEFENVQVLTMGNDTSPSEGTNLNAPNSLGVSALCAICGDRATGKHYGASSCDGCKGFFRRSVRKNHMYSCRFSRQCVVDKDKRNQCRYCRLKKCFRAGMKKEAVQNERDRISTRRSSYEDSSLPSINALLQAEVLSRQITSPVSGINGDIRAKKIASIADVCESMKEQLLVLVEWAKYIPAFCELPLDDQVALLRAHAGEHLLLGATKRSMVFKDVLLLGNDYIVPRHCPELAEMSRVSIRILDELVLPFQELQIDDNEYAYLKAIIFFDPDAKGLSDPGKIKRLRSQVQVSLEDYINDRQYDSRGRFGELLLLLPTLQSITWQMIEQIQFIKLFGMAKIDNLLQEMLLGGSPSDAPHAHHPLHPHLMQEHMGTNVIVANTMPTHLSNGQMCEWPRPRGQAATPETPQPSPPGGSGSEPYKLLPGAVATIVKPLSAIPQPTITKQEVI
Chain of Nuclear respiratory factor 1 (Homo sapiens) (Q16656 whole entry, looked up): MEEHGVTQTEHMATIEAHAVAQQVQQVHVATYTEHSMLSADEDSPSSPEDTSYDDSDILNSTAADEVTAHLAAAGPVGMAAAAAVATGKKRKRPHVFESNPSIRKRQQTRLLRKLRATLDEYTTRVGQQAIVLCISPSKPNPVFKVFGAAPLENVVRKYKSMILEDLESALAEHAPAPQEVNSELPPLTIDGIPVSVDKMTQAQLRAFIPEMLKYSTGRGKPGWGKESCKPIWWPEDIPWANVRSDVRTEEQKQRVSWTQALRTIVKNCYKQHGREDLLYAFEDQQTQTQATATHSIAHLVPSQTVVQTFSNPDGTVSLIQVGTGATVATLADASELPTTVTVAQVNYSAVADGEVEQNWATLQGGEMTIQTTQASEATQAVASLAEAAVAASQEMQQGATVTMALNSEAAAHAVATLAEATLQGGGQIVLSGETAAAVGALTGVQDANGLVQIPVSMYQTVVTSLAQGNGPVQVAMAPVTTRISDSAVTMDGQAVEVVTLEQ
Chain of Nuclear receptor subfamily 4 group A member 2 (Homo sapiens) (P43354 whole entry, looked up, the tested form may be a part): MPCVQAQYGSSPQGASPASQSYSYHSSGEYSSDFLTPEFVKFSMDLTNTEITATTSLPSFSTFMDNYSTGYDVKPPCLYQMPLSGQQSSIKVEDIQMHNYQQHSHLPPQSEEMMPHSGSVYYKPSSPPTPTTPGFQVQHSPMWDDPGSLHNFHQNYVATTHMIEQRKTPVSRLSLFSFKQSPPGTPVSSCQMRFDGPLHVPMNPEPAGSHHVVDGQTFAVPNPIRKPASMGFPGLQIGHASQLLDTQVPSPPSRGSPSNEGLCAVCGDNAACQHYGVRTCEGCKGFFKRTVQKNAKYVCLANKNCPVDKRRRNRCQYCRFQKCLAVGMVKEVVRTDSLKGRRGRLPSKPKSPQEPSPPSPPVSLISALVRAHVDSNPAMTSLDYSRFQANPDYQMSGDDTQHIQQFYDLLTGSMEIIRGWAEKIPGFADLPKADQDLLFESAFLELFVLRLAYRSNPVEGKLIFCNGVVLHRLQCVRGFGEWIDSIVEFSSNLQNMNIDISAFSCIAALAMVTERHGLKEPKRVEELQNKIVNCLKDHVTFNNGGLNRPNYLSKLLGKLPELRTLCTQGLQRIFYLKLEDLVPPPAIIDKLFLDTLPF
Chain of Oxysterols receptor LXR-beta (Homo sapiens) (P55055 whole entry, looked up, the tested form may be a part): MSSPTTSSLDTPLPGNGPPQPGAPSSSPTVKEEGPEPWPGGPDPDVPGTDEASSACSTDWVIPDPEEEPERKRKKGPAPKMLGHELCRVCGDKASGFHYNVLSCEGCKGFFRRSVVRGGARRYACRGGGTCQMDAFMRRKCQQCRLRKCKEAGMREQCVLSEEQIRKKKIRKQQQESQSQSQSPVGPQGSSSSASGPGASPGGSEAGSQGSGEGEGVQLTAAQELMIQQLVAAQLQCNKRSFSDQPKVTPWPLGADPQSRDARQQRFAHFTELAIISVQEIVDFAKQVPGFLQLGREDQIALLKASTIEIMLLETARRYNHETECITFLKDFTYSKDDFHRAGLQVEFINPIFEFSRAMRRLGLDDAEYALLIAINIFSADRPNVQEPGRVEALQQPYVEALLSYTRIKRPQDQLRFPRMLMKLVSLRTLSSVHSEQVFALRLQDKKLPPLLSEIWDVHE
Chain of Oxysterols receptor LXR-alpha (Homo sapiens) (Q13133 whole entry, looked up, the tested form may be a part): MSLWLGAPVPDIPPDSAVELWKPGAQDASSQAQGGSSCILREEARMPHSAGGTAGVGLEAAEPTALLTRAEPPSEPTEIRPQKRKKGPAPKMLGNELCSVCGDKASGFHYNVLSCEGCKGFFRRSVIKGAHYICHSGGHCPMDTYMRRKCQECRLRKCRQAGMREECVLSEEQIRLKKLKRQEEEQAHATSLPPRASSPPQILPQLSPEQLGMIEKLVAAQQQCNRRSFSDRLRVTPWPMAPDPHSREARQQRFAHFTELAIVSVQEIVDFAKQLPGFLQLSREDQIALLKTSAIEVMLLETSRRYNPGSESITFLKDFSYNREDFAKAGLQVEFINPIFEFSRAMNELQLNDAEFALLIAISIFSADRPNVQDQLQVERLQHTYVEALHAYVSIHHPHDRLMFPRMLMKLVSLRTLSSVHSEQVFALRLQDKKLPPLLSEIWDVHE

Cc1ccc(N)c([N+](=O)[O-])c1
inactive: [1] | [2] | [3] | [4] | [5] | [6] | [7]

O=C1CCCCCCCCCCC(=O)OCCO1
inactive: [1] | [8] | [9] | [3] | [4] | [5] | [10] | [7] | [11]

CCCCCc1ccc(Cl)cc1
inactive: [1] | [12] | [9] | [3] | [4] | [11]
active: [6] 120 µM

O=c1c2ccccc2oc2ccccc12
active: [6] 26.9 µM | [13] 3.97 µM
inactive: [1] | [2] | [9] | [3] | [4] | [5] | [10] | [7] | [14] | [15] | [16]

CCCCCCCC/C=C\CCCCCCCC(=O)OCCO
inactive: [1] | [2] | [8] | [17] | [12] | [9] | [4] | [7]
active: [10] 68.1 µM | [6] 40.8 µM

CCC(CC)C(=O)O
inactive: [1] | [2] | [9] | [3] | [4] | [5] | [10] | [6] | [7]

O=Nc1ccc(O)cc1
inactive: [1] | [2] | [8] | [17] | [12] | [9] | [3] | [4] | [5] | [10] | [6] | [7] | [13] | [14] | [15] | [16]

OCCNCc1ccccc1
inactive: [1] | [8] | [17] | [9] | [3] | [4] | [5] | [6] | [7]

C=CC(=O)OCCOC1C2CCC1C1CC=CC12 (stereo unspecified)
inactive: [1] | [18] | [12] | [9] | [3] | [5] | [10] | [6] | [7]

c1cc(C(c2ccc(OCC3CO3)cc2)C(c2ccc(OCC3CO3)cc2)c2ccc(OCC3CO3)cc2)ccc1OCC1CO1 (stereo unspecified)
active: [4] 22 µM | [6] 21.1 µM | [7] 25.6 µM
inactive: [1] | [8] | [17] | [9] | [3] | [5]

CO[Si](CCC1CCC2OC2C1)(OC)OC (stereo unspecified)
inactive: [1] | [17] | [9] | [3] | [4] | [5] | [10] | [6] | [11]

CC(C)=CCCC(C)C=O (stereo unspecified)
inactive: [19] | [20] | [18] | [2] | [17] | [12] | [9] | [3] | [4] | [5] | [10] | [6] | [7] | [11]
